Test results taken from PubChem BioAssay (Tox21).
Inconclusive results are not listed. The source made the active and inactive calls. Unless noted, calls come from the whole dose curve; as a rule, active = well fitted curve in the direction sought with a large enough effect in the repeat runs; inconclusive = weak or mixed curves; inactive = no such curve, though single readings can be large; an effect the other way counts as inactive or inconclusive.

Experiment: qHTS assay for small molecule disruptors of the mitochondrial membrane potential - cell viability (AID 720634; calls by dose curve; note: nearly all actives have a fitted effect of over 20% in size; note: potency is the fitted concentration of half-maximal effect;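 for activity change, negative = cytotoxicity: human HepG2 liver cancer cells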)
Conditions: HepG2 viability, ATP luminescence (CellTiter-Glo), 1 h; series mostly up to 83.2 µM; activity change, negative = cytotoxicity: at the top concentration
How it was run: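 Same-well counter-screen: following the MMP dye addition, CellTiter-Glo was added to 1 hr compound-treated HepG2 cells and luminescence read after 30 min at room temperature.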
% is set by controls: 0 for no effect and ±100 for the full control effect.

| SMILES | activity change, negative = cytotoxicity | Potency |
| --- | --- | --- |
| CN1CCCC(CC2c3ccccc3Sc3ccccc32)C1 (centres undefined) | 2.64% [at 39.1 µM] (inactive) | – |
| CC(C)c1nc(CN(C)C(=O)N[C@H](C(=O)N[C@@H](Cc2ccccc2)C[C@H](O)[C@H](Cc2ccccc2)NC(=O)OCc2cncs2)C(C)C)cs1 | – | inactive |
| CC(C)(c1ccccc1)c1ccccc1 | -5.28% (inactive) | – |
| CN1CCCC(n2nc(Cc3ccc(Cl)cc3)c3ccccc3c2=O)CC1 (centres undefined) | 3.86% (inactive) | – |
| O=C(O)CCCCCCCCCCCBr | 4.38% (inactive) | – |
| CCCCN1CCCC1C(=O)Nc1c(C)cc(C)cc1C (centres undefined) | -3.41% (inactive) | – |
| Cc1ccccc1N=C(N)Nc1ccccc1C | 4.09% (inactive) | – |
| CCOc1ccccc1O[C@H](c1ccccc1)[C@H]1CNCCO1 | 8.58% (inactive) | – |
| C=C/C(C)=C/C/C=C(\C)CCC=C(C)C | -12.3% (inactive) | – |
| Oc1cc2c(cc1O)[C@H]1c3ccc(O)c(O)c3OC[C@@]1(O)C2 | 10.2% [at 95.3 µM] (inactive) | – |
| CN(C)CCC=C1c2ccccc2C=Cc2ccccc21 | 0.39% (inactive) | – |
| CN(C(=O)CN(CCO)CC(=O)N(C)C(C)(C)Cc1ccccc1)C(C)(C)Cc1ccccc1 | -7.65% [at 39.1 µM] (inactive) | – |
| CC(=O)c1ccc([N+](=O)[O-])cc1 | -11.2% (inactive) | – |
| CCCCCCCCCCCCCCN(CCO)CCO | 4.72% (inactive) | – |
| CC1=C(Br)C(=O)C(Br)=C/C1=C(/c1ccccc1S(=O)(=O)O)c1cc(Br)c(O)c(Br)c1C | -17.1% (inactive) | – |
| COc1ccccc1NC(=O)c1cc2ccccc2cc1O | – | 7.7 µM (active) |
| O=C(Nc1cccc2c(=O)cc(-c3nn[nH]n3)oc12)c1ccc(OCCCCc2ccccc2)cc1 | -5.64% (inactive) | – |
| O=C1c2ccccc2C(=O)N1CCc1noc(-c2ccc(CN3CCCCCC3)s2)n1 | -17% (inactive) | – |
| Oc1c(I)cc(I)c2cccnc12 | 18.6% (inactive) | – |
| OCCN1CCN(CCCN2c3ccccc3Sc3ccc(Cl)cc32)CC1 | -10.1% [at 39.1 µM] (inactive) | – |
| C[C@H]1c2cccc(O)c2C(O)=C2C(=O)[C@]3(O)C(O)=C(C(N)=O)C(=O)[C@@H](N(C)C)[C@@H]3[C@@H](O)[C@@H]21 | 8.97% (inactive) | – |
| NNC(=O)CP(=O)(c1ccccc1)c1ccccc1 | 6.55% (inactive) | – |
| CN(C)CCN1C(=O)c2ccccc2N(C)c2ccccc21 | -2.98% (inactive) | – |
| C[C@]1(Cn2ccnn2)[C@H](C(=O)O)N2C(=O)C[C@H]2S1(=O)=O | 3.84% (inactive) | – |
| c1ccc(C[n+]2cccc3ccccc32)cc1 | 3.17% (inactive) | – |
| CC1CC(OC(=O)C(O)c2ccccc2)CC(C)(C)N1C (centres undefined) | – | inactive |
| COc1ccccc1N1CCN(CC(O)COc2cccc3ccccc23)CC1 (centres undefined) | 8.36% (inactive) | – |
| CN1C(=O)OC(C)(C)C1=O | – | inactive |
| CC1=C(CC=O)C(C)(C)CCC1 | 11.5% (inactive) | – |

Experiment: qHTS assay for small molecule disruptors of the mitochondrial membrane potential (AID 720635); note: potency is the fitted concentration of half-maximal effect
Conditions: HepG2 mitochondrial membrane potential, Mito-MPS dye ratio; series mostly up to 83.2 µM; ratio activity, negative = MMP loss: at the top concentration
How it was run: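 HepG2 cells (2,000/well) attached overnight at 37C, then took compound for 1 hr at 37C, 5% CO2. Mito-MPS dye was added for 30 min; fluorescence was read at 490/535 nm (monomers) and 540/590 nm (aggregates).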

| SMILES | Potency | ratio activity, negative = MMP loss |
| --- | --- | --- |
| CCOC(=O)c1ccc(C#Cc2ccc3c(c2)C(C)(C)CCS3)nc1 | 29.8 µM (active) | – |
| CCOC(=O)C1=C(C)NC(C)=C(C(=O)OC)C1c1cccc(Cl)c1Cl (centres undefined) | 19.7 µM (active) | – |
| COc1cc(C(=O)NC2CCN(C)CC2)ccc1Nc1ncc2c(n1)N(C1CCCC1)CC(F)(F)C(=O)N2C | 44.5 µM (active) | – |
| O=C(O)c1cccc(-c2noc(-c3ccccc3F)n2)c1 | – | -11% (inactive) |
| Cc1cc(=O)c2c(O)c3c(O)cc(=O)c4c3c3c(cc(O)c1c23)C(C)(C)C=4O | 0.473 µM (active) | – |
| C[C@@H]1CC(=O)NN=C1c1ccc(NN=C(C#N)C#N)cc1 | 23.7 µM (active) | – |

Experiment: qHTS assay to test for compound auto fluorescence at 590 nm (red) in HepG2 cells (AID 720674)
Conditions: HepG2 autofluorescence, red 540/590 nm, 1 h; series mostly up to 91.3 µM; fluorescence, relative to Rose Bengal: at the top concentration
How it was run: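 Rose Bengal sodium served as the red fluorophore standard. HepG2 monolayers (overnight attachment, MEM with 10% FBS) were exposed to test compounds for 1 hr at 37 C and read at Ex 540/Em 590 nm.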

| SMILES | fluorescence, relative to Rose Bengal | outcome |
| --- | --- | --- |
| C=C1CCC2CC1C2(C)C (centres undefined) | 0.0768% (inactive) | – |
| CN1CCCC(CC2c3ccccc3Sc3ccccc32)C1 (centres undefined) | 0.272% [at 18.6 µM] (inactive) | – |
| CC(C)c1nc(CN(C)C(=O)N[C@H](C(=O)N[C@@H](Cc2ccccc2)C[C@H](O)[C@H](Cc2ccccc2)NC(=O)OCc2cncs2)C(C)C)cs1 | – | inactive |
| CC(C)(c1ccccc1)c1ccccc1 | 0.0449% (inactive) | – |
| CN1CCCC(n2nc(Cc3ccc(Cl)cc3)c3ccccc3c2=O)CC1 (centres undefined) | 0.0873% [at 46 µM] (inactive) | – |
| O=C(O)CCCCCCCCCCCBr | -0.0013% (inactive) | – |
| Cc1ccccc1N=C(N)Nc1ccccc1C | -0.0726% (inactive) | – |
| CCOc1ccccc1O[C@H](c1ccccc1)[C@H]1CNCCO1 | 0.123% [at 46 µM] (inactive) | – |
| C=C/C(C)=C/C/C=C(\C)CCC=C(C)C | -0.0987% (inactive) | – |
| CCOC(=O)C1=C(C)NC(C)=C(C(=O)OC)C1c1cccc(Cl)c1Cl (centres undefined) | -0.0455% [at 46 µM] (inactive) | – |
| CN(C)CCC=C1c2ccccc2C=Cc2ccccc21 | -0.686% [at 46 µM] (inactive) | – |
| CN(C(=O)CN(CCO)CC(=O)N(C)C(C)(C)Cc1ccccc1)C(C)(C)Cc1ccccc1 | -0.825% [at 18.6 µM] (inactive) | – |
| CC(=O)c1ccc([N+](=O)[O-])cc1 | -0.489% (inactive) | – |
| CCCCCCCCCCCCCCN(CCO)CCO | -0.56% (inactive) | – |
| COc1cc(C(=O)NC2CCN(C)CC2)ccc1Nc1ncc2c(n1)N(C1CCCC1)CC(F)(F)C(=O)N2C | -0.0754% (inactive) | – |
| COc1ccccc1NC(=O)c1cc2ccccc2cc1O | -0.245% (inactive) | – |
| O=C(Nc1cccc2c(=O)cc(-c3nn[nH]n3)oc12)c1ccc(OCCCCc2ccccc2)cc1 | -0.206% [at 46 µM] (inactive) | – |
| O=C(O)c1cccc(-c2noc(-c3ccccc3F)n2)c1 | 0.526% [at 46 µM] (inactive) | – |
| Oc1c(I)cc(I)c2cccnc12 | 0.347% [at 46 µM] (inactive) | – |
| OCCN1CCN(CCCN2c3ccccc3Sc3ccc(Cl)cc32)CC1 | 0.837% [at 18.6 µM] (inactive) | – |
| C[C@@H]1CC(=O)NN=C1c1ccc(NN=C(C#N)C#N)cc1 | 0.254% [at 46 µM] (inactive) | – |
| NNC(=O)CP(=O)(c1ccccc1)c1ccccc1 | 0.0319% [at 46 µM] (inactive) | – |
| CN(C)CCN1C(=O)c2ccccc2N(C)c2ccccc21 | 0.15% [at 46 µM] (inactive) | – |
| C[C@]1(Cn2ccnn2)[C@H](C(=O)O)N2C(=O)C[C@H]2S1(=O)=O | 0.145% [at 46 µM] (inactive) | – |
| c1ccc(C[n+]2cccc3ccccc32)cc1 | -0.0505% (inactive) | – |
| CC1CC(OC(=O)C(O)c2ccccc2)CC(C)(C)N1C (centres undefined) | – | inactive |
| COc1ccccc1N1CCN(CC(O)COc2cccc3ccccc23)CC1 (centres undefined) | 0.471% [at 46 µM] (inactive) | – |
| CN1C(=O)OC(C)(C)C1=O | – | inactive |
| CC1=C(CC=O)C(C)(C)CCC1 | -0.0419% (inactive) | – |
